The text below walks through data of PubChem BioAssay.

Active and inactive are the calls of the source.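 Rule for the calls, unless noted: active = inhibition of the reporter signal at or above 50%; inactive = inhibition below 50%.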

A short description of experiment [1]: inhibitors of TNFa-induced NFkB p65 translocation, primary screen, imaging, HUVEC, MLSMR starter and 10KST1 sets (AID 438;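 active = inhibition above 20% together with a positive visual image hit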;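 note: compound added about 3h40 before a 20 min TNFalpha stimulation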;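 for inhibition: signal is the nuclear over cytoplasmic p65 intensity ratio per well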). Conditions: HUVEC TNFa-induced p65 nuclear translocation; cell count: measured here: nuclei count (cytotoxicity indicator), at 2.08 µM; inhibition: at 2 µM, stronger effect = higher value, 0% TNFa-plus-vehicle, 100% no-TNFa wells.
A short description of experiment [2]: inhibitors of mutant huntingtin aggregation, primary screen, imaging, exon1htt(103Q)mCFP cells, high-content imaging (AID 483;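 active = visual image review flags a hit and inhibition of aggregation exceeds 20%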;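 note: compound exposure lasted 3 days before fixation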;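 for nuclei count: percent of the per-plate median nuclei count of sample wells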). Conditions: exon1htt(103Q)mCFP cell line, aggregate imaging, at 2 µM; inhibition of aggregation: stronger effect = higher value; nuclei count: measured here: cell count, toxicity.
The nature of experiment [3]: inhibitors of E-selectin induction by TNFa, primary screen, imaging, HUVEC, immunofluorescence, MLSMR starter and 10KST1 sets (AID 487;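 active = visually confirmed hit in the image check and inhibition above 20%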;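 for inhibition: signal is fraction of cell area covered by stained E-selectin grains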;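 for nuclei count: 100% = median nuclei count of all wells on the same plate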). Particulars: HUVEC TNFalpha-induced E-selectin immunofluorescence imaging, at 2 µM; inhibition: stronger effect = higher value; nuclei count: measured here: cell number, toxicity.
Experiment [4] addresses Voltage-gated potassium channel subunit beta-2 (Rattus norvegicus) (UniProt P62483). The experiment in a line: KvBeta enzyme negative modulators, primary screen, biochemical, NADPH fluorescence (AID 622;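 active = fluorescence slope higher than the sample average by over 3 SD, cut at about -0.22 in these data, passing the limit was not always enough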;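 note: slope of raw intensity against log time taken from 70 to 1610 s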). Particulars: recombinant KvBeta, 4-cyanobenzaldehyde reduction, at 10 µM, stronger effect = higher value.
The target is the same in experiment [5]. Nature of the experiment: KvBeta positive modulators, primary screen, biochemical, NADPH fluorescence (AID 623;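 active = NADPH fluorescence slope more negative than the mean of all samples by about 3 SD, 99.7% confidence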;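 note: fluorescence intensity change per second fitted from 20 to 320 s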). Conditions: Recombinant KvBeta, NADPH fluorescence decrease slope, 10 min; at 10 µM; stronger effect = lower value.
For experiment [6], the target named is Alpha-2C adrenergic receptor (Homo sapiens) (UniProt P18825). The experiment in a line: modulators of alpha2C/GIRK thallium flux, primary screen, cell-based, HEK293 alpha2C/GIRK1/2 (AID 624;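 active = fluorescence slope after compound addition differing from the mean of all screened samples at 99.7% confidence, in either direction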;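 note: slope of fluorescence ratio to pre-addition baseline per second over 15 to 24 s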). Particulars: thallium flux BTC fluorescence, at 10 µM, actives lie on both sides.
Chain of Alpha-2C adrenergic receptor (Homo sapiens) (P18825 whole entry, looked up): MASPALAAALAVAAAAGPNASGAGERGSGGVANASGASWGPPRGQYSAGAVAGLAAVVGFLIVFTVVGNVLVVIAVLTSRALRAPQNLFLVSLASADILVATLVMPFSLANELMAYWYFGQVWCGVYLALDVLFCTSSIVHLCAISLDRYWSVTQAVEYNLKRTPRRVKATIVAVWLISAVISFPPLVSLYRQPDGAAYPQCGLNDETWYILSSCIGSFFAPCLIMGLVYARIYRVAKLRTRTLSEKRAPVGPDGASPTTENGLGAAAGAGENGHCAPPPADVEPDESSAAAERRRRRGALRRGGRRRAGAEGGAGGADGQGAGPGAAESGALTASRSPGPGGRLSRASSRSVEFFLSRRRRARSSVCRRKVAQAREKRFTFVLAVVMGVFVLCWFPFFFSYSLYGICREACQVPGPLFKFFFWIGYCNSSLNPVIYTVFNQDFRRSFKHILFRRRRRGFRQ
Experiment [7] can be described thus: inhibitors of Sendai virus-induced IRF3 signaling, primary screen, TLR/RLR signaling modifier project, cell-based, Sendai virus stimulus, luciferase, 10K MLSCN set (AID 602276;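 active = inhibition at or above 50% at 10 µM; inactive = inhibition below 50%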;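 note: firefly luciferase from ISG56 promoter only with Renilla not read in this screen; 0% = Sendai virus plus DMSO and 100% = medium plus DMSO without virus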). Conditions: HEK293 RL24 IRF3 luciferase reporter, at 10 µM, stronger effect = higher value.
A short description of experiment [8]: inhibitors of poly I:C-induced TLR3 signaling, primary screen, cell-based, poly I:C stimulus, luciferase, 10K MLSCN set (AID 602277). Particulars: HEK293-TLR3 RL24 IRF3 luciferase reporter, at 10 µM, stronger effect = higher value. (A reporter such as luciferase makes a cellular process visible.)

Chain of Voltage-gated potassium channel subunit beta-2 (Rattus norvegicus) (P62483 whole entry, looked up): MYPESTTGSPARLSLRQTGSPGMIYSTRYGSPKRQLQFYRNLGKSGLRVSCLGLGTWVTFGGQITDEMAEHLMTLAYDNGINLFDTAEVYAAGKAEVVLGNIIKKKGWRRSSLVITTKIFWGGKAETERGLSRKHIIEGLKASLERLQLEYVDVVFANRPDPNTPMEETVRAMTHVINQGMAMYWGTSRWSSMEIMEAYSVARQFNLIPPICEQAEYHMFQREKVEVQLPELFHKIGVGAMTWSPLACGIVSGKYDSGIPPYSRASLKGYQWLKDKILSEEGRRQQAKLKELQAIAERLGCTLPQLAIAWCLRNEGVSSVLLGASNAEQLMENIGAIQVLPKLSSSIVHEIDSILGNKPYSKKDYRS

Consider `Cc1ccc(-n2c(SCC3CCCCO3)nnc2-c2ccco2)cc1` (centres undefined), for which, in experiment [1], the cell count stood at 573. Also, the inhibition (commonly the drop in the measured response relative to a control, in per cent) in experiment [1] was 0.5% (inactive); in experiment [3], -17.5% (inactive); in experiment [7] it was 20.5% (inactive); in experiment [8], 25.2% (inactive). Besides, in experiment [2], the inhibition of aggregation is 7.5% (inactive). In addition, the nuclei count is 86.9% in experiment [2] and 102% in experiment [3]. The fluorescence slope in experiment [4] was -0.413 (inactive). The NADPH fluorescence slope in experiment [5] is -4.4e-05 (inactive). Further, in experiment [6], the slope was 0.00422 (inactive).

As for `O=C(NC1CCCCC1)N(Cc1ccc(F)cc1)Cc1nc2ccccc2c(=O)[nH]1`, the cell count in experiment [1] was determined as 348. Besides, the inhibition is 1.1% (inactive) in experiment [1], -71.7% (inactive) in experiment [3], 21% (inactive) in experiment [7] and 29% (inactive) in experiment [8]. For the same compound, the inhibition of aggregation in experiment [2] is -22.3% (inactive). Moreover, the nuclei count in experiment [2] worked out at 96.5%; in experiment [3] it was 99%. The fluorescence slope in experiment [4] is -0.333 (inactive). Besides, the NADPH fluorescence slope in experiment [5] was 3.6e-06 (inactive). Besides, the slope in experiment [6] was 0.0032 (inactive).

As for `COc1ccc(OC)c(C(=O)c2ccc(C(=O)O)cc2)c1`, the cell count in experiment [1] is 415. For the same compound, the inhibition in experiment [1] was 10.6% (inactive); in experiment [3], -71.4% (inactive); in experiment [7], 16.7% (inactive); in experiment [8] it was 18.4% (inactive). Also, in experiment [2], the inhibition of aggregation was -5.3% (inactive). In addition, the nuclei count in experiment [2] is 100%; in experiment [3] it was 110%. In experiment [4], the fluorescence slope was -0.508 (inactive). Besides, the NADPH fluorescence slope in experiment [5] is -2.9e-05 (inactive). In experiment [6], the slope is 0.00489 (inactive).

As for `O=S(=O)(c1ccc(F)cc1)N1CCC(N2CCCC2)CC1`, the cell count in experiment [1] was determined as 621. Moreover, the inhibition in experiment [1] was 12.4% (inactive); in experiment [3] it was 12.6% (inactive); in experiment [7], 6.84% (inactive); in experiment [8], 45.9% (inactive). Also, the inhibition of aggregation in experiment [2] was 5.9% (inactive). Moreover, the nuclei count in experiment [2] and in experiment [3] was 107% in each case. Further, the fluorescence slope in experiment [4] was -0.537 (inactive). Also, the NADPH fluorescence slope in experiment [5] was -4.2e-05 (inactive). Besides, the slope in experiment [6] is 0.00636 (inactive).

For the compound `COc1cccc(-n2c(CNc3ccc(F)cc3)nnc2SCC(N)=O)c1`, the cell count in experiment [1] worked out at 475. Besides, the inhibition in experiment [1] was 1.9% (inactive); in experiment [3], -32.3% (inactive); in experiment [7] it was 15.9% (inactive); in experiment [8] it was 24% (inactive). Moreover, the inhibition of aggregation in experiment [2] is -17% (inactive). Besides, the nuclei count in experiment [2] came to 113%; in experiment [3], 76.1%. The fluorescence slope in experiment [4] was -0.49 (inactive). Also, the NADPH fluorescence slope in experiment [5] is -1.9e-05 (inactive). For the same compound, in experiment [6], the slope is 0.00474 (inactive).

`Cc1cc(C)c(C(=O)Nc2ccc(S(=O)(=O)Nc3onc(C)c3C)cc2)c(C)c1`: the cell count in experiment [1] stood at 680. In addition, the inhibition in experiment [1] was 0.3% (inactive); in experiment [3] it was -36.9% (inactive); in experiment [7], 18.6% (inactive); in experiment [8], 22.1% (inactive). The inhibition of aggregation in experiment [2] is -6.2% (inactive). For the same compound, the results for the nuclei count in experiment [2] and in experiment [3] were 113% and 114%, respectively. The fluorescence slope in experiment [4] was -0.493 (inactive). In experiment [5], the NADPH fluorescence slope was -2.1e-05 (inactive). Moreover, the slope in experiment [6] was 0.00709 (inactive).

For the compound `COc1cccc(C=Nc2ccc3c(c2)OCCO3)c1O`, the cell count in experiment [1] was 301. In addition, the inhibition was 5.1% (inactive) in experiment [1], 25.8% (inactive) in experiment [3], 12.6% (inactive) in experiment [7] and -2.51% (inactive) in experiment [8]. In addition, the inhibition of aggregation in experiment [2] was 9% (inactive). Besides, the nuclei count in experiment [2] was determined as 97.3%; in experiment [3], 83.4%. Besides, in experiment [4], the fluorescence slope was -0.501 (inactive). Further, the NADPH fluorescence slope in experiment [5] is -3.1e-05 (inactive). The slope in experiment [6] is 0.00551 (inactive).

`O=C(NC1CCCCC1)c1nc2c(nnn2Cc2ccccc2Cl)c(=O)[nH]1`: the cell count in experiment [1] stood at 584. The inhibition in experiment [1] is 8.8% (inactive); in experiment [3] it was 7.2% (inactive); in experiment [7], 3.13% (inactive); in experiment [8], 6.18% (inactive). The inhibition of aggregation in experiment [2] is 17.1% (inactive). Moreover, the nuclei count was found to be 85.3% in experiment [2] and 105% in experiment [3]. Further, the fluorescence slope in experiment [4] is -0.525 (inactive). The NADPH fluorescence slope in experiment [5] was -2.9e-05 (inactive). Also, the slope in experiment [6] was 0.0047 (inactive).

Consider `Nc1nc(CSc2nc3ccccc3[nH]2)nc(N2CCOCC2)n1`, for which, in experiment [1], the cell count was determined as 675. For the same compound, the inhibition in experiment [1] was -17.6% (inactive); in experiment [3], -51% (inactive); in experiment [7] it was 3.37% (inactive); in experiment [8] it was 18.9% (inactive). The inhibition of aggregation in experiment [2] is -0.7% (inactive). The values for the nuclei count in experiment [2] and in experiment [3] were 87.9% and 111%, respectively. Besides, the fluorescence slope in experiment [4] is -0.449 (inactive). Besides, in experiment [5], the NADPH fluorescence slope is -3.7e-05 (inactive). For the same compound, the slope in experiment [6] is 0.00382 (inactive).

Take `Cc1cc(C(=O)CSCCCn2c(=O)[nH]c3ccccc32)c(C)n1C`: in experiment [1], the cell count was 494. Also, the inhibition is -3.3% (inactive) in experiment [1], -68.3% (inactive) in experiment [3], -10.6% (inactive) in experiment [7] and -5.21% (inactive) in experiment [8]. Moreover, the inhibition of aggregation in experiment [2] was 28.4% (inactive). Further, the nuclei count in experiment [2] amounted to 84.7%; in experiment [3], 113%. In addition, the fluorescence slope in experiment [4] is -0.604 (inactive). For the same compound, in experiment [5], the NADPH fluorescence slope is -9.1e-06 (inactive). The slope in experiment [6] is 0.00689 (inactive).

For `Cc1ccc(C(=O)OCC(=O)Nc2ccc3c(c2)OCO3)o1`, the cell count in experiment [1] was 429. The inhibition in experiment [1] was 14.6% (inactive); in experiment [3], 8.1% (inactive); in experiment [7], -15.7% (inactive); in experiment [8] it was -12.9% (inactive). In experiment [2], the inhibition of aggregation is 17.6% (inactive). The nuclei count in experiment [2] was 99.5%; in experiment [3], 112%. The fluorescence slope in experiment [4] is -0.595 (inactive). Besides, the NADPH fluorescence slope in experiment [5] is -5.5e-05 (inactive). The slope in experiment [6] is 0.00785 (inactive).

As for `CCC(C)NC(=O)CCNS(=O)(=O)c1ccc(Br)cc1` (centres undefined), the cell count in experiment [1] worked out at 605. Further, the inhibition is -17% (inactive) in experiment [1], -109% (inactive) in experiment [3], 3.69% (inactive) in experiment [7] and 33% (inactive) in experiment [8]. The inhibition of aggregation in experiment [2] was 17.5% (inactive). Besides, the nuclei count in experiment [2] turned out to be 66.3%; in experiment [3], 118%. For the same compound, the fluorescence slope in experiment [4] is -0.325 (inactive). Moreover, the NADPH fluorescence slope in experiment [5] is 6.7e-06 (inactive). Further, the slope in experiment [6] is 0.00362 (inactive).

Turning to `COc1ccc2c(c1)C1(Nc3ccccc3-c3nc4ccccc4n31)C(=O)N2` (centres undefined), the cell count in experiment [1] was determined as 240. Besides, the inhibition in experiment [1] is 5.7% (inactive); in experiment [3], 13.2% (inactive); in experiment [7], 17.4% (inactive); in experiment [8], 36.3% (inactive). For the same compound, the inhibition of aggregation in experiment [2] is 11.7% (inactive). Further, the nuclei count came to 78% in experiment [2] and 110% in experiment [3]. Moreover, in experiment [4], the fluorescence slope is -0.493 (inactive). Moreover, the NADPH fluorescence slope in experiment [5] was -4.6e-05 (inactive). The slope in experiment [6] is 0.00486 (inactive).

In the case of `O=C(c1ncc[nH]1)c1ccccc1C(=O)N1CCOCC1`, in experiment [1], the cell count came to 399. For the same compound, the inhibition in experiment [1] is 15.2% (inactive); in experiment [3], -232% (inactive); in experiment [7], -6.47% (inactive); in experiment [8], 4.36% (inactive). Further, the inhibition of aggregation in experiment [2] is 27.9% (inactive). In addition, the nuclei count in experiment [2] is 111%; in experiment [3], 116%. In addition, the fluorescence slope in experiment [4] is -0.515 (inactive). In addition, in experiment [5], the NADPH fluorescence slope was -0.000166 (inactive). In addition, in experiment [6], the slope is 0.00482 (inactive).
